From PubChem BioAssay (NCI) come the findings set out here.

About 83,000 compounds went through this panel and 20% of them were active in at least one assay; those are over-represented in the sample as a whole.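 In brief: 96-well plates, 48 h treatment, single concentration, percent growth endpoint.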 The source made the active and inactive calls. How the source made its calls: active means growth percent below 10; inactive means the rest.

For the assay, the system named is M14 melanoma. Kind of assay: NCI-60 one-dose screen, 48 h (100 = growth as untreated, 0 = no growth, -100 = all killed). The note with it: 10 µM unless noted.
As for `COc1ccc(Cn2cc3c(c2-c2ccccc2)CCc2cnoc2-3)cc1OC`, the growth is 30.5% (inactive). Consider `CC1(C)Oc2cc3oc(=O)ccc3cc2C[C@@H]1OCCOS(=O)(=O)c1ccc(C#N)cc1`, for which the growth was 98.4% (inactive). `c1ccc(-c2cn3ccnc3c(-c3ccc4ncn(C5CCCCC5)c4c3)n2)cc1`: the growth was 61.8% (inactive). Turning to `COC(=O)/C=C/c1cc(O)c2oc(-c3ccc(O)c(O)c3)c(C(=O)OC)c2c1`, the growth was 21% (inactive). For `CC1=C[C@@H]2c3c(c(O)c(O)c4oc5cc(O)cc(O)c5c(=O)c34)[C@@H](c3cc(O)c(O)c4oc5cc(O)cc(O)c5c(=O)c34)[C@@H]2C(C)(C)C1`, the growth was -47% (active). Then `COc1ccc(C(=O)CN2C(=O)NC(c3ccccc3)(c3ccccc3)C2=O)cc1`, with 103% (inactive); and `NNC(=S)N1N=C(c2cc3ccccc3o2)CC1c1c[nH]c2ccccc12` (configuration not stated), with 52.1% (inactive); and `Cc1c(C(N)=O)sc2c1c(=O)n(Cc1ccccc1)c1nnc(S(C)(=O)=O)n21`, with 76% (inactive).

As to `CCOC(=O)C1=NN(c2ccccc2)C2=NC(=O)/C(=C\c3cn(-c4ccccc4)nc3-c3cc4ccccc4o3)C(=O)N12`, the growth was 101% (inactive). For the molecule `CCCCN(CCCC)CC(O)CN(CC)CC` (configuration not stated), the growth is 95% (inactive).

Turning to `CC(C)OC(=O)[C@H](C)N[P@@](=O)(OC[C@@]1(C)O[C@@H](n2cc(F)c(N)nc2=O)C[C@@H]1O[P@](=O)(N[C@@H](C)C(=O)OC(C)C)Oc1ccccc1)Oc1ccccc1`, the growth is 91.6% (inactive).

Turning to `COc1ccc(Cn2cc3c(c2)-c2oncc2CC3)cc1OC`, the growth is 4.9% (active).
